# Test results: PubChem BioAssay AID1671202 (University of Kansas High Throughput Screening Laboratory, 2021)
# Where “and” joins values, the source holds several entries; their conditions need not be identical. Equal entries are not always repeated. Screen size: about 190,000 compounds; about 6,900 (3.6%) were called active. Only a selection was taken, and actives are over-represented in it overall. Values without a mark were called inactive. Rule as the data show it: active = inhibition above about 50%; inactive = the rest.
# Biological target: Huntingtin (Homo sapiens) (UniProt P42858)
# Sequence (P42858 whole entry, looked up, stated change not applied): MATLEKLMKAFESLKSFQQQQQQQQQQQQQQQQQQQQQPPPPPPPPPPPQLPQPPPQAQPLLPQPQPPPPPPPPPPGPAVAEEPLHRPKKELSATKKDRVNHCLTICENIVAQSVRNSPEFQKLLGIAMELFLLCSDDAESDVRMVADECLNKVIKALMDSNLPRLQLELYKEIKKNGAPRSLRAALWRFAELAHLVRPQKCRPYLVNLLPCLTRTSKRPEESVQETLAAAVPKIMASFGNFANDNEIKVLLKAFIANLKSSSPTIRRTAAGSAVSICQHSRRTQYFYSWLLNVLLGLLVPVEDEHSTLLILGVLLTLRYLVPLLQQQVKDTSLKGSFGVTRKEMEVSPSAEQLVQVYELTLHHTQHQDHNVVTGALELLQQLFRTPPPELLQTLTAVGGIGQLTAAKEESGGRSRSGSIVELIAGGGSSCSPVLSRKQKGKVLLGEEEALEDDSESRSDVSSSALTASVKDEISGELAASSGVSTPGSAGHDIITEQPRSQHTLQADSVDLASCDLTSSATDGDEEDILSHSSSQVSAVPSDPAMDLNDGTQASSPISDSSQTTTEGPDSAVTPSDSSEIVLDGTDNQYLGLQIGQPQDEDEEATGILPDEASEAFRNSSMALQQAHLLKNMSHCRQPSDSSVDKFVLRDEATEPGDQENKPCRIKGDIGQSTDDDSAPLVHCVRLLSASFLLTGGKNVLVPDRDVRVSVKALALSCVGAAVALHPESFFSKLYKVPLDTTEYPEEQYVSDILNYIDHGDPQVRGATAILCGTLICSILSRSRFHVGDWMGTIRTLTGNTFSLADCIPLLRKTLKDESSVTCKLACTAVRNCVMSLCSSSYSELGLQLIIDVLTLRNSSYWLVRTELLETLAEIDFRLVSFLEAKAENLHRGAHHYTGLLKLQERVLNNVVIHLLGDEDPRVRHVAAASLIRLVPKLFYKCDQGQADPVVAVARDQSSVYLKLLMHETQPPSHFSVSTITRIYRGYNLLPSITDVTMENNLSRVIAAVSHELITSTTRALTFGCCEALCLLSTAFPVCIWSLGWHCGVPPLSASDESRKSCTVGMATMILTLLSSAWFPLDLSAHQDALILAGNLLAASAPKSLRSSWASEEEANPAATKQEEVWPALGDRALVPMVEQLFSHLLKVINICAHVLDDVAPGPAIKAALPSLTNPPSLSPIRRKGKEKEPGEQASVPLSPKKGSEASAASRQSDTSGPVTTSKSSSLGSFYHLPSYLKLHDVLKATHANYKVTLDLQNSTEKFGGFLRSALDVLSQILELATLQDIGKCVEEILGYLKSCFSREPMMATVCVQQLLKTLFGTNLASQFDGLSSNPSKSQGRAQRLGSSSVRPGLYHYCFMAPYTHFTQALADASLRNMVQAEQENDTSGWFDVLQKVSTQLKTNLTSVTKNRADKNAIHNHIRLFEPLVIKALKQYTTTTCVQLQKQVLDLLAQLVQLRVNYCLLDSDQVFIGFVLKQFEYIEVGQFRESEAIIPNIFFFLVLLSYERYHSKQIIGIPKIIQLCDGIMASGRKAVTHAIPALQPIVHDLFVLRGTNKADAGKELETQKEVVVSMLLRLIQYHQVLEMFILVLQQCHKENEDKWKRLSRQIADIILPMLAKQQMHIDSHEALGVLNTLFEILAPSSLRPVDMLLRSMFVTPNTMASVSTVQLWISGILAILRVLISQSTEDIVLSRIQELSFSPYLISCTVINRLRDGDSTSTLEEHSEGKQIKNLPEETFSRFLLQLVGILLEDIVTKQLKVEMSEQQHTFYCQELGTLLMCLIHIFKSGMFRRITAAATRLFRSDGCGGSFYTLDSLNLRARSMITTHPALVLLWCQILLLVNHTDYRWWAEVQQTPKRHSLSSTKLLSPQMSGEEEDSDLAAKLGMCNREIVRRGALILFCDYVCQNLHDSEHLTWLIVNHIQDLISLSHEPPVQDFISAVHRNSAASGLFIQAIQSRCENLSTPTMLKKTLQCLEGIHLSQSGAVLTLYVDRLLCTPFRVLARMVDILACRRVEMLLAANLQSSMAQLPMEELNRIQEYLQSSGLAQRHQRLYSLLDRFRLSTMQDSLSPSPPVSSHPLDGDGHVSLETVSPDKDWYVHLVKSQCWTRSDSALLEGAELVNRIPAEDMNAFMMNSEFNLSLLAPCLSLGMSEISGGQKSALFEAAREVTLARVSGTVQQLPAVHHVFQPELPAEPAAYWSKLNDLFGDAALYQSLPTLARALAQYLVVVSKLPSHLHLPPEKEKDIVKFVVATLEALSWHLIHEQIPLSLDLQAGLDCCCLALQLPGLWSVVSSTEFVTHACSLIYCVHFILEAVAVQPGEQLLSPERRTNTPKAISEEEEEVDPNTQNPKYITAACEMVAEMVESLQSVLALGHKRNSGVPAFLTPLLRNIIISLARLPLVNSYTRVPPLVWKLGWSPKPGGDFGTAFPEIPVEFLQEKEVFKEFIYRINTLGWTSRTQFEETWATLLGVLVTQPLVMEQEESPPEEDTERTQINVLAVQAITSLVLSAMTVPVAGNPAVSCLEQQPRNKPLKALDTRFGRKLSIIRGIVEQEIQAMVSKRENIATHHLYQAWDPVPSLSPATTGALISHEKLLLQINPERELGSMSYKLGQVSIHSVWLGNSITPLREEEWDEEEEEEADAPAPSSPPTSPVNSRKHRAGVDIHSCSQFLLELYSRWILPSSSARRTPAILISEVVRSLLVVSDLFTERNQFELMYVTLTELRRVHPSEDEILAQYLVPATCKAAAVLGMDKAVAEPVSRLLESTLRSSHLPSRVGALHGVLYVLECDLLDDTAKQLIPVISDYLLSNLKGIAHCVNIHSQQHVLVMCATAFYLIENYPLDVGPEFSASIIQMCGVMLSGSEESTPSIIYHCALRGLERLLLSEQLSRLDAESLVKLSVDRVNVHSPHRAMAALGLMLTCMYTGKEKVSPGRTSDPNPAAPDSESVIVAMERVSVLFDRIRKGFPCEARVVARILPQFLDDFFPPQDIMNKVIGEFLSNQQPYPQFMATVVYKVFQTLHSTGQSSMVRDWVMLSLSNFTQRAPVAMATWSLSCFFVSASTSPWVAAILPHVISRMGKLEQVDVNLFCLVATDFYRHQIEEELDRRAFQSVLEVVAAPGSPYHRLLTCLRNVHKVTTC
# Assay: mutant huntingtin-calmodulin interaction inhibitors – biochemical, AlphaScreen, primary screen (AID 1671202);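 also: 0% = both proteins with DMSO and 100% = one protein alone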
# Details: AlphaScreen His-mHTT/GST-CaM binding, luminescence; at 15 µM; hits give high values
row,Structure (SMILES),inhibition
1,CCN(CC)CCNc1ccc([N+](=O)[O-])c2cccnc12,-2.5% and 9%
2,COc1ccc(CCC(=O)N2CCC3(C2)C(=O)N(C)c2ccc(OC)cc23)cc1 (stereo not given),6.74%
3,CC(C)CCNC(=O)CN1C(=O)C(C)N=C(c2ccccc2)c2ccccc21 (stereo not given),5%
4,Cc1csc(NC(=O)c2cccn(Cc3cccc([N+](=O)[O-])c3)c2=O)n1,-9.9%
5,Nc1ccc(Cc2ccc(N)c(Cl)c2)cc1Cl,14.7%
6,O=[N+]([O-])c1ccc(NCCNc2ccc([N+](=O)[O-])c3cccnc23)cc1,1.26%
7,CC(C)c1cc(=O)n2c(n1)SCC2CC(=O)N1CC2CC(C1)c1cccc(=O)n1C2 (stereo not given),-1.2%
8,CCCn1c(=O)cc(C)c2ccc(OCC(=O)N3CCN(C)CC3)cc21,-3.5%
9,CCOC(=O)c1ccc(NC(=O)c2cccn(Cc3ccc(C(F)(F)F)cc3)c2=O)cc1,83.3% (active)
10,O=C(Cc1c[nH]c2ccccc12)N1CCCN(C2CCN(Cc3ccc(F)cc3)C2=O)CC1 (stereo not given),44.9%
11,Nc1ccc(-c2ccc(N)c(N)c2)cc1N,92.1% (active)
12,O=c1cccc2n1CC1CC2CN(Cc2cc(Cl)ccc2O)C1 (stereo not given),3.2%
13,COC(=O)c1ccc2[se]c(CC3CCCCC3)c(I)c2c1,-13.6%
14,O=[N+]([O-])c1cccc(C(Cl)Cl)c1,-5.2%
15,CC(C)(CNc1ccc([N+](=O)[O-])c2cccnc12)CNS(=O)(=O)c1ccc(Cl)cc1,54% (active)
16,CCN(CC)CC#CCOc1ccccc1,-4.9%
17,CN1CCN(c2nnc(C(F)(F)F)s2)CC1,-5%
18,CC(C)CCn1c(=O)c(C(=O)Nc2ccccn2)c(O)c2ccccc21,-1%
19,CC(=O)c1ccc(OC(NC(=O)Cc2ccccc2)C(Cl)(Cl)Cl)cc1 (stereo not given),50% (active)
20,CCCCS(=O)(=O)N1CCC2(C1)C(=O)N(C)c1ccc(OC)cc12 (stereo not given),12.5%
